This passage reports growth results from PubChem BioAssay (NCI).

SMILES strings stand for the structures. Compounds without any hit were thinned out: in the full panel of roughly 83,000, 20% have a hit.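 Growth was measured after 48 h exposure to one concentration of compound in 96-well plates. Values under 10 count as active.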 Unmarked numbers belong to inactive results. The source made the active and inactive calls.

The subject of this assay is HT29 colon. Briefly: NCI-60 one-dose screen, 48 h (100 = growth as untreated, 0 = no growth, -100 = all killed). As to conditions: 10 µM unless noted.
Consider `c1cnc2ccc3ncccc3c2c1`, for which the growth is 113%. On to `CCCCCCCCCCSc1ncnc2nc[nH]c12`, for which the growth was 90.9%. To `Clc1ccc2c(Nc3ccc4oc(NCCN5CCCC5)nc4c3)ccnc2c1` belongs 38.1%; to `CCN(CC)CCCNCCCNc1cc(OC)cc2cccnc12`, 40%; to `CCCCCCCCCCCCNc1ncnc2[nH]ncc12`, 97.9%. To `CCCCCCCC/C=C/CCCCCCCC1=NC(C)(C)CN1CCO` belongs -42.1% (active); to `O=C(CN1CCCCC1)Sc1nnc2sc3ccccc3n12`, 118%; to `c1cncc(CNc2ccccc2-c2nnc(Nc3ccc4c(c3)OCO4)o2)c1`, 8.59% (active). For `CC(=O)NC1(C(=O)O)CCCC1`, the growth was 116%. The figure for `CCCCCCCCCCCCCCCCN=C(CC(=O)O)C(=O)O` is 82.1%; for `c1ccc(N2CCN(c3nncc4ccccc34)CC2)nc1` it is 98.2%. As to `O=c1[nH]c(Cl)nc2c1cnn2-c1ccccc1`, the growth was 64.4%. With `ClC1=C(Cl)C(Cl)=C(Cl)C1=C/C=C/c1ccccc1`, the growth was 7.03% (active). For `CN(CC(=O)N(Cc1ccc(C2CCCCC2)cc1)c1ccc(C(=O)O)cc1)S(=O)(=O)c1c(F)c(F)c(F)c(F)c1F`, the growth was -22.3% (active). The figure for `COc1ccc(C2CC(c3cccc(Nc4ccnc5cc(Cl)ccc45)c3)=NN2C=O)cc1` (stereo not drawn) is -55.8% (active); for `CCCCCCCCCCCCCCCCCC1=NC(C)(C)CN1CCO` it is -44.7% (active); for `COc1ccc(CCN2CCCN3C2=Nc2ccccc2S3(=O)=O)cc1` it is 13.7%.

On to `CCOC(=O)c1cc(-c2cccnc2)nc2c(Cl)cc(Cl)cc12`, for which the growth is 88%.
